108 compounds from PubChem BioAssay AID686978 (National Center for Advancing Translational Sciences (NCATS), 2013) can be followed below.

Structures are written as SMILES. Where “and” joins values, the source holds several entries; their conditions need not be identical. Identical values can stand only once. In all, about 420,000 compounds went through this assay and about 64,000 (15%) were called active. Another 27% or so got no clear call; they are omitted. The call rests on the fitted dose curve; in most records, active means well fitted inhibition curve with a large enough effect; inconclusive means small, poorly fitted or top-dose-only effect; inactive means flat fitted curve, though single readings scatter. Not all results are given here. Where a call stands in place of a potency, no number is given.
Potency means the concentration at half of the fitted maximal effect.

This experiment is described as follows: qHTS for Inhibitors of human tyrosyl-DNA phosphodiesterase 1 (TDP1): qHTS in cells in absence of CPT. Further: nearly all actives have a fitted effect of over 55% in size. The note with it: DT40 Tdp1-/- hTDP1 cells, no CPT, ATP luminescence, 48 h; activity change, negative = growth inhibition: at 46.2 µM (top of the series). Summed up:
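Readout: luminescence from CellTiter-Glo after 30 min in the dark at RT. Cells: DT40 Tdp1-/- with stable hTDP1, 400/well. Exposure: compounds alone, ≥48 hr, 37 °C.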
(Quantitative high-throughput screening tests each substance at several concentrations.)
As for `NS(=O)(=O)c1ccc(CCNC(=O)CN2C(=O)c3ccccc3S2(=O)=O)cc1`, the Potency result is “inactive”.
Turning to `O=C(NCCc1nnc2ccc(SCC(=O)N3CCOCC3)nn12)c1ccccc1`, the Potency entry is “inactive”.
In the case of `COc1ccc(NC(=O)C2Cc3c(-c4ccc5c(c4)OCO5)ccnc3O2)cn1` (stereo not drawn) it was 4.61 µM (active); in that of `CC1=CC(=O)C=CC1(C)C(Cl)(Cl)Cl` (stereo not drawn), “inactive”.
For `COc1cccc(NC(=O)CN(C)C(=O)CSCc2nc3scc(-c4cccs4)c3c(=O)[nH]2)c1`, the Potency entry is “inactive”.
Consider `Cc1ccc(-c2nn(CCC(=O)Nc3ccc(Cl)c(Cl)c3)c(=O)c3ccccc23)cc1`, for which the Potency is 23.1 µM (active).
Consider `O=C(CN1CCN(c2ccccc2)CC1)Nc1ccc(F)cc1`, for which the Potency result was “inactive”.
In the case of `O=C(O)C(=Cc1ccc([N+](=O)[O-])cc1)CCc1ccccc1` it was “inactive”; in that of `CC1CCCCC1NC(=O)Cn1cnc2c1c(=O)n(C)c(=O)n2C` (stereo not drawn), “inactive”; in that of `O=C(CSc1nc2ccccc2[nH]1)N/N=C/C=C\c1ccccc1[N+](=O)[O-]`, 20.6 µM (active).
`CN(C)CCNC(=O)c1[nH]nc2c1CCc1ccccc1-2`: the Potency result was “inactive”.
As to `Cc1ccc(CNC(=O)CCNS(=O)(=O)c2ccc3c(c2)oc(=O)n3C)cc1`, the Potency entry is “inactive”.
Consider `Cc1cccc(-n2ncc(C(=O)N3CCc4ccccc4C3)c2C2CCN(C(=O)OC(C)(C)C)CC2)c1`, for which the Potency entry is “inactive”.
As to `Cc1ccc(S(=O)(=O)N(C)C)cc1NC(=O)C1Cc2ccccc2CN1C(=O)c1ccco1` (stereo not drawn), the Potency entry was “inactive”.
For the compound `CCSC1=NCCN1C(=O)c1ccc(S(=O)(=O)N(CC)CC)cc1`, the Potency entry is “inactive”.
As to `CN(C)c1ccc(-c2nnc(-c3cccnc3)o2)cc1`, the Potency entry is “inactive”.
Consider `CC(C)(C)NC(=O)NC(=O)COC(=O)Cc1c(F)cccc1Cl`, for which the Potency entry is “inactive”.
For `Cc1c(CNC2CCCCC2)c(C(=O)O)c(C)n1Cc1cccc(Cl)c1`, the Potency entry was “inactive”.
As for `Cc1ccc(/C([O-])=C(/C(=S)NCc2ccco2)[n+]2ccccc2)cc1[N+](=O)[O-]`, the Potency entry is “inactive”.
Turning to `Cc1cc(N2CCCC2=O)cc(C)c1S(N)(=O)=O`, the Potency entry is “inactive”.
As for `CC(C)Oc1ccc(CCC(=O)NNC(=S)NCc2ccccc2)cc1`, the Potency result was “inactive”.
As to `CCOc1ccc(CN2CCCN(C)CC2)cc1`, the Potency entry was “inactive”.
Take `O=C(c1cc(C(=O)N2CCN(c3ccc(F)cc3)CC2)cc([N+](=O)[O-])c1)N1CCN(c2ccc(F)cc2)CC1`: the Potency was 4.61 µM (active).
For `O=C(NCCc1ccccc1)C1CC1`, the Potency entry is “inactive”.
For the compound `Cc1cnc(NC(=O)c2ccc(Cl)nc2)s1`, the Potency result is “inactive”.
As to `O=C(CN1CCOCC1)N/N=C/c1ccc(-c2ccc(Br)cc2)o1`, the Potency result was “inactive”.
In the case of `COc1ccnc(Oc2ccccc2)c1-c1ncn[nH]1`, the Potency result was “inactive”.
`O=C(CN1C(=O)c2ccccc2S1(=O)=O)NC1CCCCC1`: the Potency entry is “inactive”.
On to `Oc1cccc(/C=N/Nc2ccc(Cl)nn2)c1O`, for which the Potency is 0.13 µM (active).
For the compound `COC(=O)c1cccc(Cn2nnc3sc4c(c3c2=O)CCC(C(C)(C)C)C4)c1` (stereo not drawn), the Potency is 18.4 µM (active).
For the compound `Cc1cc(C)nc(SCc2ccccc2C#N)n1`, the Potency entry is “inactive”.
Consider `Cc1nnc(SCC(=O)N2CCc3ccccc32)n1-c1ccccc1`, for which the Potency result is “inactive”.
In the case of `CC(C)(C)OC(=O)N(Cc1ccco1)S(=O)(=O)c1ccccc1Br`, the Potency entry is “inactive”.
For the compound `COC(=O)N1CCC2(CCCN(c3ccncc3)C2)CC1`, the Potency entry was “inactive”.
As to `Cc1ccc(NC(=O)C(Cc2ccccc2)NS(=O)(=O)c2ccc3c(c2)oc(=O)n3C)cc1C` (stereo not drawn), the Potency entry is “inactive”.
`Cc1ccc(O)c(NC(=O)CCS(=O)(=O)c2nc(-c3ccc4c(c3)OCO4)cc(C(F)(F)F)n2)c1`: the Potency was 11.6 µM (active).
Regarding `O=C(NCCC1CCCCN1S(=O)(=O)c1ccc(F)cc1)C(=O)NC1CC1` (stereo not drawn), the Potency entry is “inactive”.
Consider `CCOC(=O)N1CCN(C(=O)c2ccc(CN(c3ccc(C)c(C)c3)S(C)(=O)=O)cc2)CC1`, for which the Potency was 23.1 µM (active).
Turning to `COc1ccc(CNC(=O)CSc2nc3ccccc3nc2Cc2ccccc2)cc1`, the Potency entry was “inactive”.
As to `CCCc1cc(=O)oc2c(C)c(OCC(=O)NCc3ccccn3)ccc12`, the Potency entry is “inactive”.
`CN1CCN(Cc2c(O)ccc3c2oc(=O)c2ccccc23)CC1`: the Potency is 11.6 µM (active).
As for `O=C(Nc1ccc([N+](=O)[O-])cc1)OCCc1ccccn1`, the Potency result was “inactive”.
As for `COc1ccc(NC(=O)CN(C)C(=O)c2ccc(COc3ccccc3)o2)cc1`, the Potency entry was “inactive”.
With `COc1ccc(NC(=O)C2CCC(CNC(=O)[C@@H]3Cc4ccccc4CN3)CC2)cc1` (stereo partly drawn), the Potency result was “inactive”.
`COc1ccc(OCCn2ccnc2C)cc1`: the Potency result was “inactive”.
Take `COc1cc(CN2CCNC(=O)C2CC(=O)NCCc2ncccc2C)cc(OC)c1` (stereo not drawn): the Potency entry is “inactive”.
Consider `CCCS(=O)(=O)N1CCC(n2c(C(F)(F)F)nc3cccnc32)CC1`, for which the Potency was 5.17 µM (active).
In the case of `CC(=O)Nc1ccc(Nc2ncnc3c2nnn3Cc2ccccc2Cl)cc1`, the Potency result was “inactive”.
`CCN1C[C@@H]2[C@@H]3C(=O)N(C)C(=O)[C@@H]3[C@](C)(C1=O)N2C(=O)c1ccccc1`: the Potency entry is “inactive”.
Take `O=C(NCCCN1CCOCC1)c1cn(-c2ccccc2)nc1-c1ccc(F)cc1`: the Potency result was “inactive”.
Turning to `CCCCNC(=O)CSc1nc2n[nH]c(C)c2c(=N)n1-c1cccc(Cl)c1C`, the Potency was 20.6 µM (active) and 9.2 µM (active).
In the case of `COc1ccccc1OCCCn1c(-c2ccc(Cl)cc2)nc2ccccc2c1=O` it was “inactive”; in that of `Nc1cc(N)nc(SCc2cccc(F)c2)n1`, “inactive”; in that of `C[C@@H]1ON(C)[C@H]2C[C@H]3c4cc(N5CCN(C)CC5)ccc4CCN3C(=O)[C@@H]12`, “inactive”.
On to `N[C@H](C(=O)O)c1ccc(C(=O)O)c(O)c1`, for which the Potency entry is “inactive”.
Turning to `Cn1ccnc1-c1nnn(-c2ccc(F)cc2)n1`, the Potency entry was “inactive”.
As for `COc1ccc(-c2ccc3c(c2)C2CC3CCN2CCC#N)cc1` (stereo not drawn), the Potency is 23.1 µM (active).
On to `O=C(CCS(=O)(=O)c1ccccc1Cl)Nc1ccc(S(=O)(=O)Nc2ncccn2)cc1`, for which the Potency entry is “inactive”.
In the case of `N#Cc1ccc(OCC(=O)NC(=O)NC2CCS(=O)(=O)C2)cc1` (stereo not drawn) it was “inactive”; in that of `CSc1ccc(CN2CCC2(C)C(=O)Nc2ccc(C)c(O)c2)cc1` (stereo not drawn), 18.4 µM (active); in that of `O=C(Cn1cc(C(F)(F)F)ccc1=O)Nc1ccc2c(c1)OCCO2`, “inactive”.
In the case of `COc1ccccc1CNC(=O)COC(=O)c1sc(C)nc1C` it was “inactive”.
Take `Cc1ccc2cccc(S(=O)(=O)N3CCN(c4ccccc4F)CC3)c2n1`: the Potency result is “inactive”.
Regarding `COc1cc2c(cc1O)C(SC)=NC(C)(C)C2`, the Potency is 29.1 µM (active).
Take `CCOC(=O)[C@H]1[C@H]2COc3ccccc3[C@@H]2N2C(=O)CN(Cc3ccccc3)C(=O)[C@@]12C`: the Potency entry was “inactive”.
Consider `COC(=O)[C@@]1(Cc2ccc(F)cc2)[C@H]2c3cc(C(=O)N(C)C)n(CCc4c[nH]c5ccc(OC)cc45)c3C[C@H]2CN1C(=O)c1ccccc1`, for which the Potency is 23.1 µM (active).
Turning to `Cc1ccccc1CNC(=O)CSc1nnc(C)c2c(C)n(-c3ccccc3)nc12`, the Potency entry is “inactive”.
In the case of `Cc1ccc2c(Cl)c(C(=O)Nc3nn[nH]n3)sc2c1` it was “inactive”; in that of `Cc1cccc(NC(=O)c2cc(S(=O)(=O)N3CCC4(CC3)OCCO4)ccc2F)c1`, “inactive”.
In the case of `O=C(CCNC(=O)c1ccc(Br)cc1)NCC(c1ccco1)N1CCCCC1` (stereo not drawn), the Potency entry is “inactive”.
Consider `N#C/C(=C(/O)COC(=O)COc1ccc(Cl)cc1)c1nc2ccccc2[nH]1`, for which the Potency was 4.61 µM (active).
In the case of `CCOc1ccc(S(=O)(=O)Nc2ccc(S(=O)(=O)Nc3cc(OC)ccc3OC)cc2)cc1` it was “inactive”; in that of `CN(C)S(=O)(=O)c1ccc(Cl)c(NC(=O)COC(=O)CC(NC(N)=O)c2ccc(Cl)cc2)c1` (stereo not drawn), “inactive”; in that of `COCCn1c(C)cc(C(=O)COC(=O)/C=C/c2cccc(OC)c2)c1C`, “inactive”.
Take `CN(C)C(=O)N1CCNCC1`: the Potency entry is “inactive”.
As to `CCOc1ccccc1NC(=O)NC1CCCCCCC1`, the Potency entry was “inactive”.
Turning to `O=C(CSc1nnc(-c2ccccc2O)o1)NC1CCCCC1`, the Potency result is “inactive”.
In the case of `COC(=O)c1cccc(C(=O)N2CCCC(Nc3ccc4c(c3)OCCO4)C2)c1` (stereo not drawn), the Potency result is “inactive”.
With `Clc1ccc(-c2csc(-c3ccncc3)n2)cc1`, the Potency entry is “inactive”.
On to `C[C@H](CO)N1C[C@H](C)[C@@H](CN(C)S(=O)(=O)c2ccc(F)cc2)Oc2c(NC(=O)Nc3ccccc3)cccc2C1=O`, for which the Potency entry is “inactive”.
Then `COc1cc(/C=C2\CCCc3c2nc2ccccc2c3C(=O)O)cc(Cl)c1O`, with “inactive”; and `O=C(NC1CC(=O)N(c2ccc(F)cc2)C1)c1cccs1` (stereo not drawn), with “inactive”.
Consider `CCOC(=O)/C(=N\Nc1ccccc1[N+](=O)[O-])c1csc(Nc2ccccc2)n1`, for which the Potency was 16.4 µM (active).
As for `COc1ccc(OC)c(NC(=O)CN2CCCN(Cc3cc(C)ccc3C)S2(=O)=O)c1`, the Potency was 18.4 µM (active).
Regarding `CN(c1ccc(OCC(=O)OCC(=O)Nc2cccc([N+](=O)[O-])c2)cc1)S(=O)(=O)c1ccc(F)cc1`, the Potency result was “inactive”.
As to `Cc1cccc(C(=O)NCc2nnc(SC(C)C(=O)Nc3nnc(C)s3)n2C)c1` (stereo not drawn), the Potency result was “inactive”.
In the case of `COc1ccc([C@H]2CC(=O)C[C@@H](CCn3cc(CC4CCCC4)nn3)O2)cc1`, the Potency entry is “inactive”.
With `O=C(Nc1cc(=O)[nH]c2ncnn12)c1ccccc1Cl`, the Potency entry is “inactive”.
Then `COC(=O)c1sc(NC(=O)COC(=O)C2CCC2)c(C(=O)OC)c1C`, with “inactive”; and `CC(O)c1nc2ccccc2n1Cc1ccc([N+](=O)[O-])cc1` (stereo not drawn), with “inactive”; and `COC(=O)c1ccc(CN2CCC(CO)(Cc3ccc(OC)cc3)CC2)cc1`, with “inactive”.
In the case of `Cc1ccc(S(=O)(=O)N2CCCC2C(=O)OCc2nc3sc(C)c(C)c3c(=O)[nH]2)cc1` (stereo not drawn) it was “inactive”; in that of `COC(=O)c1cc(C(=O)N(Cc2ccccc2)c2ccccn2)cc([N+](=O)[O-])c1`, “inactive”; in that of `CC1(C)CCSC(/C=C/c2ccccc2)=N1`, 4.61 µM (active).
As for `COC(=O)CNC(=O)c1ccccc1[N+](=O)[O-]`, the Potency result is “inactive”.
As to `Cc1ccccc1C(OCCN(C)C)C1CCCCC1` (stereo not drawn), the Potency is 29.1 µM (active).
Regarding `CN1C(=O)CC(c2ccccc2)C1=O` (stereo not drawn), the Potency entry was “inactive”.
As for `O=C(Nc1ccc(S(=O)(=O)N2CCCC2)cc1Cl)C1=COCCO1`, the Potency result is “inactive”.
Then `COc1ccc(-c2cc(=O)c3c(O)cc(O[C@@H]4O[C@H](CO[C@@H]5O[C@@H](C)[C@H](O)[C@@H](O)[C@H]5O)[C@@H](O)[C@H](O)[C@H]4O)cc3o2)cc1O`, with “inactive”; and `CCOC(=O)/C(N=Nc1cc(C(=O)O)cc(C(=O)O)c1)=C(\O)CCl`, with “inactive”.
Turning to `O=C(Nc1cccc(C(F)(F)F)c1)c1cnccn1`, the Potency entry is “inactive”.
In the case of `CN(C)C(=O)c1ccc(-c2cncnc2Nc2ccccc2)cc1` it was “inactive”; in that of `CN1CCN(/N=C/c2ccc(C#N)cc2)CC1`, “inactive”.
With `O=C(Nc1ccccc1F)c1ccc2c(c1)OCO2`, the Potency result is “inactive”.
Consider `COc1cc(C(=O)Nc2cc(C(F)(F)F)ccc2-n2cncn2)cc(OC)c1OC`, for which the Potency entry was “inactive”.
In the case of `COCC1CCCCN1C(=O)c1cc(COc2ccc(C)c(C)c2)on1` (stereo not drawn), the Potency was 20.6 µM (active).
For `O=C(COc1cccc(F)c1)Oc1ccc(C(=O)c2ccccc2)cc1`, the Potency result was “inactive”.
For `Cc1ccc(S(=O)(=O)N(C)C)cc1NC(=O)/C=C/c1cccs1`, the Potency result was “inactive”.
